Where “and” joins values, the source holds several entries; their conditions need not be identical. Equal values may be shown once. Hit rate of the full screen: of about 5,500 compounds, about 2,000 (36%) were called active. Another 18% or so got no clear call; they are omitted. Rule as the data show it: active = normalized growth mostly below about 0.91 (no sharp cut-off); inconclusive = no clear call, values can overlap the other calls; inactive = mostly above about 0.92. The list shows a part of the results.
Experiment: chemical genetic growth profiling, strain panel (AID 1159580);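 also: tested at 20 µM; growth read once vehicle control cultures reached saturation at 30 °C; 1 = growth at the plate median or of vehicle wells; lower values mean less growth of the strain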
Details: S. cerevisiae deletion strains, growth OD

Measured: normalized growth

CN1CCN(CCC=C2c3ccccc3Sc3ccc(S(=O)(=O)N(C)C)cc32)CC1
active: locus YAL026C, strain drs2, hits give low values 0.767 | locus YDR137W, strain rgp1, hits give low values 1.23 [resistant] | locus YDR318W, strain mcm21, hits give low values 0.911 | locus YDR388W, hits give low values 0.922 | locus YDR392W, strain spt3, hits give low values 0.456 | locus YER155C, strain BEM2 (second series), hits give low values 0.681 | locus YGL253W, strain hxk2, hits give low values 0.889 | locus YGR252W, strain gcn5, hits give low values 0.711 | locus YHR142W, strain chs7, hits give low values 0.86
inactive: locus YAL013W, strain DEP1, hits give low values 1.01 | locus YAL021C, strain ccr4, hits give low values 0.987 | locus YAL030W, strain snc1, hits give low values 0.991 | locus YBL061C, strain skt5, hits give low values 0.973 | locus YBR009C, strain hhf1, hits give low values 0.931 | locus YBR021W, strain FUR4, hits give low values 0.978 | locus YBR023C, strain chs3, hits give low values 0.919 | locus YBR171W, strain sec66, hits give low values 1.01 | locus YBR229C, strain ROT2, hits give low values 1.01 | locus YBR231C, strain swc5, hits give low values 0.945 | locus YBR279W, strain paf1, hits give low values 0.964 | locus YCL011C, strain gbp2, hits give low values 1.01 | locus YCL016C, strain dcc1, hits give low values 0.971 | locus YCL029C, strain bik1, hits give low values 0.978 | locus YCL061C, strain MRC1, hits give low values 0.953 | locus YCL069W, strain vba3, hits give low values 0.971 | locus YCR088W, strain abp1, hits give low values 1.01 | locus YDL005C, strain med2, hits give low values 0.996 | locus YDL035C, strain GPR1, hits give low values 1 | locus YDL040C, strain nat1, hits give low values 0.993 | locus YDL074C, strain BRE1, hits give low values 0.989 | locus YDL101C, strain DUN1, hits give low values 1 | locus YDL134C, strain PPH21, hits give low values 1 | locus YDL185W, strain tfp1, hits give low values 0.989 | locus YDL192W, strain arf1, hits give low values 0.991 | locus YDR001C, strain nth1, hits give low values 1.01 | locus YDR069C, strain doa4, hits give low values 1 | locus YDR101C, strain arx1, hits give low values 0.95 | locus YDR150W, strain NUM1, hits give low values 1.02 | locus YDR159W, strain sac3, hits give low values 0.936 | locus YDR162C, strain NBP2, hits give low values 1 | locus YDR195W, strain ref2 1.1 | locus YDR297W, strain sur2, hits give low values 0.975 | locus YDR334W, strain swr1, hits give low values 1.01 | locus YDR335W, strain msn5, hits give low values 0.953 | locus YDR502C, strain sam2, hits give low values 0.931 | locus YEL003W, strain gim4, hits give low values 1.01 | locus YEL037C, strain rad23, hits give low values 1 | locus YEL061C, strain CIN8 (second series), hits give low values 0.998 | locus YEL061C, strain CIN8, hits give low values 1.02 | locus YER015W, strain faa2, hits give low values 0.985 | locus YER016W, strain bim1, hits give low values 0.992 | locus YER110C, hits give low values 0.977 | locus YER111C, strain swi4, hits give low values 0.988 | locus YER155C, strain BEM2, hits give low values 0.999 | locus YER167W, strain BCK2, hits give low values 1 | locus YFR010W, strain ubp6, hits give low values 0.965 | locus YGL078C, strain dbp3, hits give low values 0.996 | locus YGL086W, strain mad1, hits give low values 0.946 | locus YGL167C, strain pmr1, hits give low values 1.01 | locus YGL173C, strain kem1, hits give low values 0.969 | locus YGL227W, strain vid30, hits give low values 1.02 | locus YGL240W, strain doc1, hits give low values 0.921 | locus YGL248W, strain PDE1, hits give low values 1 | locus YGR135W, strain pre9, hits give low values 0.904 | locus YHR013C, strain ard1, hits give low values 0.944 | locus YHR027C, strain rpn1, hits give low values 0.99 | locus YHR030C, strain SLT2, hits give low values 1.01 and 0.981 | locus YHR079C, strain IRE1 (second series), hits give low values 0.933 | locus YHR079C, strain IRE1, hits give low values 0.98 | locus YHR094C, strain hxt1, hits give low values 0.972 | locus YHR129C, strain ARP1, hits give low values 1.01 | locus YHR200W, strain rpn10, hits give low values 0.96 | locus YIL066C, strain RNR3, hits give low values 1.01 | locus YIL073C, strain SPO22, hits give low values 1.02 | locus YIL125W, strain kgd1, hits give low values 0.997 | locus YIR030C, strain dcg1, hits give low values 0.98 | locus YJL092W, strain hpr5, hits give low values 0.977 | locus YJL095W, strain BCK1 (second series), hits give low values 0.973 | locus YJL095W, strain BCK1, hits give low values 0.992 and 0.978 | locus YJL115W, strain asf1, hits give low values 1 | locus YJL129C, strain trk1, hits give low values 1.03 | locus YJL134W, strain LCB3, hits give low values 1.01 | locus YJL154C, strain vps35, hits give low values 1.01 | locus YJL164C, strain tpk1, hits give low values 0.972 | locus YJL166W, strain qcr8, hits give low values 0.979 | locus YJL168C, strain set2, hits give low values 0.971 | locus YJL187C, strain SWE1 (second series), hits give low values 1.01 | locus YJL187C, strain SWE1, hits give low values 0.994
